Compounds with a hit are over-represented: about 0.5% of the library has one in this group of screens.
E coli growth-1: inhibitors of Escherichia coli growth; actives 0.21% (n = 330,000); OD600 absorbance (no concentration beside the values); OD600, 23 h; stronger effect = lower value;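 active = OD600 absorbance below the run mean of sample wells minus 3.6 SD, in any replicate, cut at about 0.56 in these data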
E coli growth-2: counter-screen for AddAB inhibitors: E. coli growth inhibition | E. coli V3065 growth, OD600 absorbance, 18 h | actives 0.27% (n = 330,000) | inhibition, % at 11.9 µM | AID 449728;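 active = inhibition above the campaign's mean inhibition across all tested compounds plus 3 SD, cut at about 9.9% in these data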;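 also: uninfected addAB+ strain grown without phage in ampicillin broth; 0% = DMSO wells and 100% = ciprofloxacin 0.95 µg/ml wells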
phage Ecoli inh: E. coli growth loss with phage present; actives 0.26% (n = 360,000); growth absorbance; inhibition, % at 11.9 µM; in the data active = inhibition above about 11%
AddAB inh: less growth of phage-infected E. coli with AddAB. inhibition, % at 11.9 µM. actives 0.29% (n = 330,000). E. coli expressing H. pylori AddAB, absorbance growth; in the data active = inhibition above about 12%;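 also: 0% = vehicle wells of infected cells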
Tat transport: inhibitors of E. coli Tat protein transport | E. coli MC4100 TorA-mCherry Tat export, fluorescence | inhibition, % at 10 µM | actives 0.036% (n = 340,000);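 active = mean replicate inhibition at least 50% and at least half of replicates individually reaching 50%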;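 also: exported cargo escapes ClpAP degradation while cytoplasmic cargo is degraded and loses fluorescence; 0% = median of neutral control wells and 100% = median of NaSCN control wells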
AddAB confirm: confirmation screen: growth loss of phage-infected E. coli expressing H. pylori AddAB. inhibition, % at 11.9 µM. AID 488942. actives 64% (n = 880). E. coli V3065 expressing H. pylori AddAB, T4 phage, OD; T4 phage with gene 2 nonsense mutations. shares compounds with AddAB inh;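 active = mean inhibition above a set limit taken from the earlier primary screen, cut at about 13% in these data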;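 also: higher means less bacterial growth since AddAB block lets phage replicate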
RecBCD counter: reduces growth of phage-infected RecBCD+ E. coli, AddAB inhibitor counter-screen; E. coli V66 + mutant T4 phage, OD growth; actives 73% (n = 880); shares compounds with AddAB inh; inhibition, % at 11.9 µM;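 active = mean inhibition above the mean of solvent-only control wells plus 3 SD, cut at about 4% in these data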;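 also: optical density read after an 18 h incubation at 37 °C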
Bact viability: counter-screen: bacterial growth inhibition; shares compounds with AddAB inh; bacterial viability, absorbance (AddAB counterscreen); inhibition, % at 11.9 µM; actives 35% (n = 880); in the data active = inhibition above about 25%
RecBCD conf: confirmation: growth loss of phage-infected RecBCD+ E. coli (RecBCD inhibitor screen) | inhibition, % at 11.9 µM | AID 651982 | actives 45% (n = 890) | shares compounds with phage Ecoli inh | E. coli V66 + T4 2- phage, growth OD;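 active = mean inhibition over triplicates exceeding the hit threshold derived in the original primary screen, cut at about 11% in these data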
Ecoli viability: counter-screen for RecBCD inhibitors: inhibitors of bacterial viability. shares compounds with phage Ecoli inh. E. coli viability, absorbance (OD) growth. inhibition, % at 11.9 µM. actives 29% (n = 890). AID 651983; in the data active = inhibition above about 20%;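 also: E. coli strain V66 grown with compound alone and no phage infection; 0% = bacteria with DMSO vehicle only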
AddAB phage OD: growth loss of phage-infected AddAB E. coli, RecBCD counter-screen | E. coli expressing H. pylori AddAB + T4 phage, OD growth; gene 2 mutant T4, recBCD-deleted host | AID 651984 | shares compounds with phage Ecoli inh | inhibition, % at 11.9 µM | actives 45% (n = 890);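 active = mean inhibition above the solvent-only control wells' mean plus 3 SD, cut at about 22% in these data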;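 also: higher means less bacterial growth from phage killing when AddAB is blocked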
* marks the source's active call; other numbers are inactive results; · = not tested or not shown.

SMILES | E coli growth-1 | E coli growth-2 | phage Ecoli inh | AddAB inh | Tat transport | AddAB confirm | RecBCD counter | Bact viability | RecBCD conf | Ecoli viability | AddAB phage OD
O=C(NC(c1ccccc1)c1c(O)ccc2ccccc12)c1ccccc1Cl (stereo not drawn) | 0.724 | 0.5 | 3.9 | 2.7 | 6.2 | · | · | · | · | · | ·
CC(C)Oc1ccc(Cc2cnc(N)nc2N)cc1 | 0.0465* | 8.6 | 12.5* | 12.3* | 4.5 | 52.8* | 13.6* | 12.5 | 11.4* | 7.3 | 11.6
N#C/C(=C\c1ccc([N+](=O)[O-])o1)c1nc2ccccc2[nH]1 | 0.614 | 16.6* | 13.0* | 93.5* | · | 100.1* | 16.0* | 94.3* | 11.4* | 11.9 | 76.5*
COc1c(N2CCN(C(=S)NCc3ccccc3)C(C)C2)c(F)cc2c(=O)c(C(=O)O)cn(C3CC3)c12 (stereo not drawn) | 0.0785* | 104.1* | 96.9* | 101.9* | 33.4 | 100.8* | 99.1* | 100.5* | 103.1* | 104.5* | 104.7*
N#C/C(=C\c1ccc(Sc2ccccc2)o1)c1nc2ccccc2[nH]1 | 0.692 | 0.6 | 1.7 | 1.1 | 6.6 | · | · | · | · | · | ·
CCn1cc(C(=O)O)c(=O)c2cc(F)c(N3CCN(C(=O)Nc4ccccc4)CC3)cc21 | 0.051* | 100.7* | 96.8* | 101.4* | 24.3 | 102.9* | 101.5* | 102.4* | 99.7* | 101.8* | 99.0*
O=C(Cn1c(CO)nc2ccccc21)Nc1ccc2c(c1)OCCCO2 | 0.688 | 13.7* | 12.1* | 12.2* | -5.3 | 8.9 | 11.8* | 10.0 | 5.0 | 8.1 | 3.9
CCn1cc(C(=O)O)c(=O)c2cc(F)c(N3CCN(C(=S)NC(=O)c4ccc(OC)cc4)CC3)cc21 | 0.076* | 99.2* | 101.0* | 98.9* | 81.4* | 100.1* | 100.2* | 101.7* | 104.5* | 105.5* | 104.7*
COCCNc1nc(Oc2cccc(F)c2)c2sccc2n1 | · | · | -3.5 | · | · | · | · | · | · | · | ·
CCOc1cc(C=NN=C2c3ccccc3-c3ccccc32)ccc1O | · | · | 0.5 | · | 4.2 | · | · | · | · | · | ·
COc1cccc(-n2c(SCc3cc(=O)oc4cc(O)c(O)cc34)nc3ccccc3c2=O)c1 | 0.691 | 16.1* | 17.8* | 21.0* | 5.7 | 13.1* | 15.2* | 16.8 | 5.0 | 6.7 | 8.5
CCN(CC)N=Nc1[nH]nc2nc(C)cc(C)c12 | 0.556* | 86.9* | 14.3* | 35.3* | 25.0 | 93.2* | 9.3* | 51.1* | 10.4 | 10.2 | 76.2*
CC(=O)Nc1cccc(-c2ccnc3c2CC(C(=O)Nc2ccc(C(C)C)cc2)O3)c1 (stereo not drawn) | · | · | 0.0 | · | · | · | · | · | · | · | ·
CCOC(=O)C1CCN(C(=O)CCNS(=O)(=O)c2cc(Br)cnc2N)CC1 | 0.712 | -1.0 | 0.8 | -1.8 | -2.9 | · | · | · | · | · | ·
CC(=O)NN1C(=O)c2ccccc2NC1c1ccc([N+](=O)[O-])o1 (stereo not drawn) | 0.598 | 14.8* | 4.5 | 17.8* | -9.6 | 79.2* | 5.9* | 30.0* | · | · | ·
Cc1ccccc1CN1C(=O)[C@@H]2Cc3c([nH]c4ccccc34)C(C)(C)N2C1=O | · | -0.7 | 4.1 | 1.3 | -5.4 | · | · | · | · | · | ·
CCC(=O)NC(c1cccs1)c1cc(Cl)c2ccccc2c1O (stereo not drawn) | 0.695 | 1.1 | 2.0 | 3.5 | 0.7 | · | · | · | · | · | ·
COc1cc(C=Nn2nnnc2N)cc(OC)c1OC | 0.689 | · | · | · | · | · | · | · | · | · | ·
CCN(CC)c1ccc(/C=N/NC(=O)c2nnn(-c3nonc3N)c2C(C)C)c(O)c1 | · | 19.7* | 11.1* | 26.9* | -32.4 | 11.3 | 15.7* | 6.9 | 6.5 | 9.3 | 8.5
CCOC(=O)N1CCC(N2CCN(S(=O)(=O)c3ccc([N+](=O)[O-])cc3)CC2)CC1 | 0.691 | 1.3 | 1.1 | -0.4 | -3.3 | · | · | · | · | · | ·
CC(=O)c1cn(CC(=O)Nc2ccc(C)cc2)c2ccccc12 | 0.718 | 11.1* | 11.2* | 14.4* | -9.4 | 0.1 | 2.4 | 0.6 | 3.3 | 8.0 | 4.0
CC(c1ccccc1)C1CC(=O)N(Cc2ccccc2)C1=O (stereo not drawn) | 0.727 | 1.2 | -1.5 | 2.5 | 1.5 | · | · | · | · | · | ·
COc1c(F)c(F)cc2c(=O)c(C(=O)O)cn(C3CC3)c12 | 0.05* | 98.0* | 94.9* | 97.8* | 67.6* | 98.2* | 98.8* | 102.3* | 98.5* | 98.7* | 98.3*
O=c1ccc2ccccc2c2ccccc12 | · | · | -0.3 | · | · | · | · | · | · | · | ·
CCOC(=O)C1=C(COC(=O)Cc2ccc(Br)cc2)NC(=O)NC1C (stereo not drawn) | 0.733 | 1.3 | 3.3 | 1.1 | -4.6 | · | · | · | · | · | ·
SMILES | E coli growth-1 | E coli growth-2 | phage Ecoli inh | AddAB inh | Tat transport | AddAB confirm | RecBCD counter | Bact viability | RecBCD conf | Ecoli viability | AddAB phage OD
Cc1cc(-c2n[nH]c(=S)n2N=C/C=C/c2ccccc2)n[nH]1 | 0.691 | · | · | · | · | · | · | · | · | · | ·
CN(C)c1ccc(O)c2c1CC1CC3[C@@H](N(C)C)C(=O)C(C(N)=O)=C(O)[C@]3(O)C(=O)C1=C2O (stereo partly drawn) | · | 102.4* | 98.8* | 99.0* | 148.9* | 99.4* | 97.8* | 100.0* | 93.2* | 102.7* | 103.4*
Fc1ccc(NC(=S)NC2CCN(Cc3ccccc3)CC2)cc1 | 0.671 | 2.7 | 5.5 | 1.6 | -2.6 | · | · | · | · | · | ·
CN(C)c1ccc(O)c2c1CC1CC3[C@@H](N(C)C)C(=O)C(C(N)=O)C(=O)[C@]3(O)C(=O)C1C2=O (stereo partly drawn) | · | 102.2* | 101.2* | 98.2* | 144.8* | 100.2* | 100.0* | 102.3* | 100.0* | 101.1* | 98.1*
CC1=NN(C(N)=S)C(=O)C1N=Nc1c(C)cc(C)cc1C (stereo not drawn) | 0.7 | 7.7 | 2.0 | 0.9 | -5.2 | · | · | · | · | · | ·
CN(C)c1ccc(O)c2c1CC1CC3C(N(C)C)C(=O)C(C(N)=O)=C(O)[C@@]3(O)C(=O)C1=C2O (stereo partly drawn) | 0.0685* | 101.2* | 98.6* | 99.0* | 149.6* | 98.0* | 98.9* | 99.7* | 103.3* | 105.2* | 103.8*
C[C@]12c3[nH]c4ccc(Cl)cc4c3CCN1C(=O)[C@@H](CC(=O)NCc1ccco1)C[C@@H]2C(=O)N1CCOCC1 | 0.7 | -2.5 | 1.5 | -1.7 | -0.7 | · | · | · | · | · | ·
